PubChem BioAssay AID372 (MTDP, 2006)
Hit rate of the full screen: of about 100,000 compounds, about 770 (0.77%) were called active. This is one part of a sample in which actives are shown more often than they occur. Unmarked numbers belong to inactive results. Rule as the data show it: active = inhibition above about 50%; inactive = the rest.

These compounds were tested against Gag-Pol polyprotein (Human immunodeficiency virus type 1 group M subtype B (isolate HXB2)) (UniProt P04585) (assay: RNase H inhibition, HIV 1 Gag Pol polyprotein, FRET biochemical assay, screening (AID 372)). Conditions: HIV-1 RT RNase H, FRET RNA/DNA substrate fluorescence; at 10 µM; stronger effect = higher value.
In the case of `CC1SC(c2cccc(Cl)c2)NC1=O` (configuration not stated), the inhibition is reported as 0%. `CCOC(=O)c1c(NC(=O)c2sc3cc(C)ccc3c2Cl)sc(C(N)=O)c1C` gave an inhibition of 10%. Compound `COc1ccc(C2NC(=O)NC(C)=C2C(=O)OCC(Cl)(Cl)Cl)cc1OC` (configuration not stated) has an inhibition of 2%. With `O=C(N=Nc1c(O)n(CN2CCCCCC2)c2ccc(Br)cc12)c1cccnc1` the inhibition was 5%. `Cc1nc(-c2ccccc2)sc1C(=O)Nc1ccc(-c2cn3ccccc3n2)cc1` was tested, and the inhibition was 6%. Compound `CC(CCC(=O)Nc1ccc(F)cc1)CC(=O)Nc1ccc(F)cc1` (configuration not stated) has an inhibition of 6%. For `CCN(CC)S(=O)(=O)c1ccc(Cl)c(C(=O)Nc2ccc(OC)cc2)c1`, the inhibition was 0%. With `CCOc1cc(C=C2C(=O)NC(=O)NC2=O)ccc1OS(=O)(=O)c1ccc(C)cc1` the inhibition was 17%. In the case of `Cc1nnc(Nc2ccc3c(c2)ncn3C)c2ccccc12`, the inhibition is reported as 0%. With `NC(N)=N/N=C/c1ccccc1OS(=O)(=O)c1ccccc1` the inhibition was 0%. `O=C(NN1CCOCC1)c1ccc(Br)cc1` gave an inhibition of 2%. With `COc1cc(/C=N/N=C2/NC(=O)C(CC(=O)Nc3cccc(Cl)c3Cl)S2)ccc1O` (configuration not stated) the inhibition was 5%. `COc1cccc(Nc2nnc(-c3cc4cc(OC)ccc4oc3=O)s2)c1` showed an inhibition of 43%. Work on `COc1cccc(OC)c1OCC(O)CN1CCC(CN2C(=O)c3cccc4cccc(c34)C2=O)CC1` (configuration not stated) yielded an inhibition of 19%. With `CCOC(=O)C1=C(C)N=c2s/c(=C\c3cc(Br)c(OC)c(OC)c3)c(=O)n2C1c1ccc(OC)c(OC)c1` (configuration not stated) the inhibition was 18%. For `Cc1cc2c(cc1C)CN(c1cccc(C(=O)N/N=C/c3ccco3)c1)C2`, the inhibition was 21%. `CC(=O)Oc1ccc(/C=C(/NC(=O)c2ccccc2)C(=O)NCCO)cc1` was tested, and the inhibition was 7%. In the case of `O=C(Nc1nnc(-c2ccc3c(c2)OCO3)s1)c1sc2ccccc2c1Cl`, the inhibition is reported as 5%. For `O=C(/C=C/c1cccc([N+](=O)[O-])c1)Nc1ccc2nn(-c3ccccc3)nc2c1`, the inhibition was 43%. `COc1cccc(C(=O)NC(=S)Nc2ccc3oc(-c4ccccc4Cl)nc3c2)c1` gave an inhibition of 12%. `COc1c(Cl)cc(C(=O)Nc2cccc(-c3nc4cc(C)cc(C)c4o3)c2)cc1Cl` was tested, and the inhibition was 20%. Compound `O=C(Nc1nnc(CSCc2ccccc2Cl)s1)Nc1ccc(Cl)cc1Cl` has an inhibition of 46%. `CC(C)c1ccc(/C=C/C(=O)NC(=S)Nc2ccc(S(=O)(=O)N=C(N)N)cc2)cc1` gave an inhibition of 41%. `Clc1cccc(-c2nnc(-c3ccc4c(c3)OCO4)o2)c1` gave an inhibition of 15%. With `COc1ccc(/C=C/C(=O)N2c3ccc(C)cc3-c3c(ssc3=S)C2(C)C)cc1OC` the inhibition was 57% (active). With `O=C(C[n+]1cccc(NC(=O)c2ccccc2)c1)c1ccc2c(c1)Cc1ccccc1-2` the inhibition was 24%. Work on `Cc1cc(/C=C(\C#N)C(=O)Nc2ccccc2)c(C)n1-c1sc2c(c1C#N)CCCC2` yielded an inhibition of 15%. For `O=C(/C=C/c1ccco1)Nc1ccc(C(=O)Nc2cccc(-c3nc4ccccc4o3)c2)cc1`, the inhibition was 55% (active). Compound `O=C1NC(=O)N(Cc2ccccc2)C(=O)/C1=C/c1ccc(-c2cccc([N+](=O)[O-])c2)o1` has an inhibition of 38%. `COc1cc(/C=C2\SC(=S)N(CCCCCCCCCCC(=O)O)C2=O)ccc1O` was tested, and the inhibition was 23%. For `Cc1nc2ccccn2c1-c1csc(Nc2ccc([N+](=O)[O-])cc2)n1`, the inhibition was 14%. `Cc1ccc(-c2n[nH]c(=S)n2/N=C/c2ccc(O)cc2O)cc1` gave an inhibition of 8%. `CCOc1ccc(NC(=O)CN(c2ccc(Br)cc2)S(=O)(=O)c2ccccc2)cc1` gave an inhibition of 17%. Compound `Cc1ccc(NC(=O)/C=C/c2cccc(C(F)(F)F)c2)cc1` has an inhibition of 12%. For `COc1ccc(/C=C2\SC(=NCc3ccccc3)N(Cc3ccccc3)C2=O)cc1OC`, the inhibition was 54% (active). Compound `Clc1ccc(Nc2nc(Oc3ccccc3)nc(N3CCOCC3)n2)cc1` has an inhibition of 15%. `CCOc1ccccc1NC(=O)CN(c1ccc(C)c(Cl)c1)S(C)(=O)=O` gave an inhibition of 8%. For `COC(=O)c1cc(C(=O)N2CCC(C(=O)OC)CC2)cc([N+](=O)[O-])c1`, the inhibition was 7%. `COc1ccc(C2C3=C(CC(C)(C)CC3=O)Nc3ccccc3N2C(=O)CC(C)C)cc1` (configuration not stated) showed an inhibition of 3%. `Cc1cc(C)cc(NC(=O)C(C)N2C(=O)c3ccccc3C2=O)c1` (configuration not stated) gave an inhibition of 0%. `Cc1cc(=O)[nH]c(N/N=C/c2cccnc2)n1` showed an inhibition of 0%. For `N#C/C(=C/c1ccc(Cl)cc1)C(=O)Nc1ccc(O)cc1`, the inhibition was 60% (active). `Cc1ccc(NC(=S)NC(=O)/C=C/c2ccccc2)cc1C` showed an inhibition of 9%. With `COc1ccc(C(=O)/C=C/c2ccc(-c3cc(Cl)ccc3Cl)o2)cc1` the inhibition was 15%. In the case of `O=C(Cn1cc(/C=C2/C(=O)NC(=O)N(c3ccc(Cl)cc3)C2=O)c2ccccc21)Nc1ccccc1`, the inhibition is reported as 11%. For `Cc1ccc(S(=O)(=O)Oc2cccc(/C=C3\SC(=S)NC3=O)c2)cc1`, the inhibition was 53% (active). In the case of `Cc1cccc(-n2c(CCN3C(=O)c4ccccc4C3=O)nc3ccccc3c2=O)n1`, the inhibition is reported as 14%. With `Fc1ccccc1OCCn1ccnc1` the inhibition was 7%. With `Cc1cccc(N2C(=O)NC(=O)/C(=C\C=C\c3ccccc3[N+](=O)[O-])C2=O)c1` the inhibition was 24%. `COc1ccc(-c2csc(N3N=C(c4ccc(Cl)cc4)CC3c3ccc(OC)c(OC)c3)n2)cc1F` (configuration not stated) was tested, and the inhibition was 3%. For `CCOc1ccccc1OCCCCOc1cc(C)ccc1Cl`, the inhibition was 5%. `COC(=O)C1=C(C)N=c2s/c(=C\c3ccccc3Cl)c(=O)n2C1c1ccccc1Cl` (configuration not stated) was tested, and the inhibition was 20%. `Cc1ccc(-n2c(C)cc(/C=N/NC(N)=S)c2C)cc1` showed an inhibition of 15%. With `COC(=O)C1=C(C(=O)OC)SC2(S1)C(c1ccccc1)=CSC(C(=O)OC)=C2C(=O)OC` the inhibition was 54% (active). In the case of `COc1cc2ccccc2cc1C(=O)Nc1sc2c(c1C(N)=O)CCCC2`, the inhibition is reported as 59% (active). In the case of `O=C(NC(=S)Nc1ccc2oc(-c3cc(Cl)ccc3Cl)nc2c1)c1ccc(F)cc1`, the inhibition is reported as 19%. With `Cc1nc2ccccn2c1C(=O)N/N=C\c1ccccc1[N+](=O)[O-]` the inhibition was 9%. With `Cc1cc2nc(-c3ccc(Cl)c(NC(=O)c4cc([N+](=O)[O-])ccc4Cl)c3)oc2cc1C` the inhibition was 8%. For `Cc1ccc(-c2nc3cc(NC(=O)c4ccc([N+](=O)[O-])o4)ccc3o2)cc1Br`, the inhibition was 54% (active). `Cc1c(C(=O)Oc2ccc3c(c2)C(C)CC(C)(C)N3)cccc1[N+](=O)[O-]` (configuration not stated) showed an inhibition of 21%. Work on `CCOc1ccc(NC(=O)CN(c2ccc(C)c(Cl)c2)S(C)(=O)=O)cc1` yielded an inhibition of 3%. `CCOC(=O)C1=C(C)N=c2s/c(=C\c3ccc([N+](=O)[O-])o3)c(=O)n2C1c1ccc(SC)cc1` (configuration not stated) was tested, and the inhibition was 20%. `CCCCCCCNC1CC(=O)N(c2ccc(OCCC)cc2)C1=O` (configuration not stated) was tested, and the inhibition was 6%. `COc1cccc(OCCCCOc2ncnc3ccccc23)c1` showed an inhibition of 10%. With `O=C(NC(=S)Nc1cc(Cl)c(Cl)cc1Cl)c1ccc(F)cc1` the inhibition was 13%. In the case of `O=c1c(-c2ccccc2Cl)c(C(F)(F)F)oc2c(O)c(O)ccc12`, the inhibition is reported as 41%. Compound `COc1cc(C2CC(=O)NC(SCc3ccccc3)=C2C#N)ccc1O` (configuration not stated) has an inhibition of 6%. In the case of `O=C(Nc1cnc2ccccc2c1)C1COc2ccccc2O1` (configuration not stated), the inhibition is reported as 3%. In the case of `COc1ccccc1/C=C\C=N\n1c(-c2ccc(Cl)cc2Cl)n[nH]c1=S`, the inhibition is reported as 34%. In the case of `CCOc1ccc(CN2CCN(C(=O)c3cccs3)CC2)cc1`, the inhibition is reported as 5%. For `O=C(c1ccccc1)c1ccc(O)c(O)c1`, the inhibition was 60% (active). For `COC(=O)c1sccc1NS(=O)(=O)c1ccc(Cl)cc1`, the inhibition was 70% (active). In the case of `Cc1cc2nc(-c3ccc(NC(=O)c4cccnc4)cc3O)oc2cc1C`, the inhibition is reported as 12%. With `CCOc1ccc(-n2sc3c(c2=S)-c2ccc(OC)cc2NC3(C)C)cc1` the inhibition was 2%. For `Cc1nn(CC(=O)Nc2ccc(Cl)cc2Cl)c(C)c1[N+](=O)[O-]`, the inhibition was 0%. Compound `Cc1ccc(/C=C2/SC(=S)N(CCC(=O)Nc3ccc([N+](=O)[O-])cc3)C2=O)cc1` has an inhibition of 10%. Work on `COc1cc([N+](=O)[O-])cc(/C=C2\C(=O)NC(=O)N(c3ccc(Cl)cc3)C2=O)c1O` yielded an inhibition of 7%. With `CCCC(C)C(=O)Nc1cccc([N+](=O)[O-])c1C` (configuration not stated) the inhibition was 11%. With `Cc1ccc(-c2nc3ccccc3o2)cc1NC(=O)Cc1ccccc1` the inhibition was 18%. Work on `COc1ccc(CC(=O)NNC(=O)c2ccc(Cl)cc2)cc1OC` yielded an inhibition of 9%. `Cc1ccccc1S(=O)(=O)N=C1C=CC(=O)C(Cl)=C1` was tested, and the inhibition was 11%. In the case of `Cc1ccc2cc(C)c(NCc3ccccn3)nc2c1`, the inhibition is reported as 6%. `N#C/C(=C\c1cc(Br)c(O)c(Br)c1)C(=O)Nc1ccccc1Br` showed an inhibition of 14%. `CCOC(=O)N1CCN(C(=O)c2ccc(N(Cc3ccc(Cl)cc3)S(C)(=O)=O)cc2)CC1` was tested, and the inhibition was 3%. For `CC(=O)Nc1ccc(C(=O)Nc2ccc(Cl)cc2Cl)cc1`, the inhibition was 0%. With `Cc1ccc2nc(-c3cccc(NC(=O)c4ccc(C)c([N+](=O)[O-])c4)c3)oc2c1` the inhibition was 6%. With `CCN(CC)C(=O)c1sc(NC(=O)c2cc(OC)cc(OC)c2)c(C(=O)OC)c1C` the inhibition was 10%. In the case of `COc1cc(/C=C2\SC(=S)NC2=O)ccc1OS(=O)(=O)c1ccc(C)cc1`, the inhibition is reported as 24%. In the case of `N#C/C(=C/c1ccc(OCc2ccc(C(=O)O)cc2)cc1)C(=O)Nc1ccccc1`, the inhibition is reported as 0%. `CC(=O)Nc1nc(-c2ccc(Cl)cc2)nc(C)c1C(C)=O` was tested, and the inhibition was 3%. `O=C(CCN1C(=O)/C(=C/c2ccc(Cl)cc2)SC1=S)Nc1nccs1` was tested, and the inhibition was 10%. `NS(=O)(=O)c1ccc(CCNC(=O)/C=C/c2cccc([N+](=O)[O-])c2)cc1` showed an inhibition of 4%.
